Shown are actives, neighbours in structure and some others; about 3.1% of the full set was active somewhere.
TSHR antagonist – antagonists of human thyroid stimulating hormone receptor; TSHR-expressing cells, TSH-stimulated cAMP HTRF, 2 h; stronger effect = lower value; activity change, negative = inhibition, % at 11.5 µM; hit rate 0.2% among 330,000;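 active = activity change below a set negative limit, meaning inhibition stronger than a set level, cut at about -70% in these data; inconclusive = activity change between two set negative limits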; note: % is set by controls: 0 for no effect and ±100 for the full control effect
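TSHR-expressing cells were treated with compounds, then stimulated with TSH at EC80 (4nM final) for 2 hours at 37 deg C. Cellular cAMP was measured by HTRF competition between lysate cAMP and cAMP-d2 for a cryptate-labelled anti-cAMP antibody.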
VDR inh – vitamin D3 receptor (human) inhibition; hit rate 0.93% among 400,000; VDR-SRC2-3 peptide fluorescence polarization, 2 h; P11473; Potency, µM, inactives show max response, negative = inhibition, most hits filed as inhibitors; note: potency is the fitted concentration of half-maximal effect; % is set by controls: 0 for no effect and ±100 for the full control effect
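Measured by FP: displacement of SRC2-3 coactivator peptide from VDR by library compounds, following a two-hour ambient incubation.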
PLK1 PBD block – inhibitors of human PLK1 polo-box domain binding; P53350; Plk1 PBD binding of FITC phosphopeptide, fluorescence polarization; Potency, µM, for inactives: max response, negative = inhibition, actives largely listed as inhibitors; hit rate 2.8% among 360,000; note: potency is the fitted concentration of half-maximal effect; series mostly up to about 57 µM; % is set by controls: 0 for no effect and ±100 for the full control effect; nearly all actives have a fitted effect of over 65% in size
uPA surface inh – inhibitors of cell surface uPA generation | hit rate 0.31% among 330,000 | Potency, µM (highest dose often 38.3 µM), for inactives: at the top dose activity change, negative = inhibition, most hits filed as inhibitors | cell surface uPA generation assay, qHTS; active = well fitted inhibition curve with a large enough effect; inconclusive = small, poorly fitted or top-dose-only effect; inactive = no such curve, though single readings can be large or run the other way; tested in mouse RAW 264.7 cells; note: potency is the fitted concentration of half-maximal effect; % is set by controls: 0 for no effect and ±100 for the full control effect; nearly all actives have a fitted effect of over 55% in size
PTAP TSG101 blk – blocks PTAP/TSG101 interaction to inhibit HIV-1 budding; AID 493005; Q99816; Potency, µM (doses to about 115 µM), without a hit: top-dose activity change, negative = inhibition, hits mostly inhibitors; 340,000 tested, under 10 active; Fluorescence polarization, FITC-PTAP peptide / Tsg101 binding; active = well fitted inhibition curve with a large enough effect in the main read-out, with a control signal flat, not every such curve was filed as active; inconclusive = small, poorly fitted or top-dose-only effect, or effect the other way, or a change in a side signal; inactive = no such curve, though single readings can be large or run the other way; note: potency is the fitted concentration of half-maximal effect; % of control where 0% means no effect
Target sequence (Q99816 whole entry, looked up): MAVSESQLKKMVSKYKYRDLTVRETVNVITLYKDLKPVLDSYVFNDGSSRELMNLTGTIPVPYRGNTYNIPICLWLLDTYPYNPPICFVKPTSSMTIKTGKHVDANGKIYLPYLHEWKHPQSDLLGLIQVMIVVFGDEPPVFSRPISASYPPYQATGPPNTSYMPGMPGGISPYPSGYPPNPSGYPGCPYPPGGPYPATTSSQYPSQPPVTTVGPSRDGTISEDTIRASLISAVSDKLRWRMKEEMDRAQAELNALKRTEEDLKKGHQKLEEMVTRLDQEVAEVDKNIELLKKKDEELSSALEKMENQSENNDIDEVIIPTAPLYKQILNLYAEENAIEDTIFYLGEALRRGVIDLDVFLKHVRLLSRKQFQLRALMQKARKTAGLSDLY
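Steps: Tsg101 binding domain dispensed (10 uM final), compounds pinned in DMSO, FITC-labeled PTAP-motif peptide added (50 nM final); after 20 min binding at room temperature, polarization measured.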
An asterisk follows results filed as active; ? = inconclusive; / = not tested or not shown. Unless noted, calls come from the whole dose curve; as a rule, active = well fitted curve in the direction sought with a large enough effect; inconclusive = small, poorly fitted or top-dose-only effect, or another doubt; inactive = no such curve, though single readings can be large; an effect the other way counts as inactive or inconclusive.

SMILES | TSHR antagonist | VDR inh | PLK1 PBD block | uPA surface inh | PTAP TSG101 blk
Cc1ccccc1-c1ccc2ncnc(NCCN3CCOCC3)c2c1 | / | 50µM* | / | / | /
N=C1S/C(=C\c2cn[nH]c2-c2ccc(F)cc2)C(=O)N1c1ccccc1F | -21 | -20% | 27µM* | -4% | 5%
Cc1c(NC(=O)CSc2n[nH]c(=O)n2-c2ccccc2)c(=O)n(-c2ccccc2)n1C | -1 | ? | 27µM* | 2% | -1%
C=C1c2cccc(OC)c2O[C@H](C(=O)OCC)[C@@H]1CC(CC)CCCC (some centres undefined) | -15 | 14% | -5% | 24% | -7%
Cc1ccc(C(C[N+](=O)[O-])c2c(-c3ccccc3O)[nH][nH]c2=O)cc1 (centres undefined) | 7 | 22µM* | ? | 0% | -1%
c1coc(-c2cnc3ccccc3n2)c1 | / | / | -17% | / | /
Cc1ccc(C)c(N=Nc2ccc(O)c3ncccc23)c1 | 2 | -10% | -19% | ? | -1%
CCOC(=O)c1cn(-c2c(Cl)cccc2Cl)c2cc(Cl)c([N+](=O)[O-])cc2c1=O | -6 | 2% | -9% | 8.9µM* | -5%
O=[N+]([O-])c1ccc2nc(-c3ccc(Cl)cc3)[nH]c2c1 | 20 | -14% | -19% | ? | -9%
O=C(NNc1nc(=O)c2cccnc2s1)c1ccccc1O | 3 | -5% | 27µM* | -6% | -3%
CN(C)c1ccc(NC(=O)Nc2ccc3c(c2)c(=O)n(C)n3-c2ccccc2)cc1 | / | / | -8% | / | /
O=C(CCl)c1ccc2[nH]c(=O)oc2c1 | -5 | -17% | 7.5µM* | -17% | -9%
O=C(c1ccc(F)cc1)C(CN1CCOCC1)c1ccccc1 (centres undefined) | -10 | 50µM* | -14% | -13% | -3%
CSc1ccc(/C=C(\NC(=O)c2ccccc2)C(=O)NCCN2CCOCC2)cc1 | -5 | 0% | -9% | -10% | -1%
Cc1ccc(NC(=O)Cn2cnc3ccccc32)cc1C | -12 | ? | 13µM* | -3% | 1%
CCOC(=O)c1c(NC(=O)COC(=O)CNC(=O)c2ccco2)sc(C)c1C | -11 | ? | 3.4µM* | -18% | -2%
Cc1ccnc(N2CCN(c3cc(C)c(C#N)c4nc5ccccc5n34)CC2)c1 | / | 4% | -3% | 3% | 0%
Cn1c(SCCc2ccc([N+](=O)[O-])cc2)nccc1=O | / | -3% | 4% | 0% | 3%
COc1ccccc1Nc1n[nH]c(=S)s1 | 7 | ? | 21µM* | 0% | -1%
Cc1ccc2c(c1)N(C(=O)CCC(=O)NCc1cccs1)CC(C)O2 (centres undefined) | / | -2% | / | / | /
CCN(CCO)c1ccc(NC(=S)Nc2cccc(S(=O)(=O)N(C)C)c2)cc1 | -7 | ? | 27µM* | 5% | 0%
CCc1ccc(-n2nc(CO)c(C(=O)NCc3cccnc3)n2)cc1 | / | 8% | / | / | /
CC(C)CN1CCCC2(CCN(S(=O)(=O)c3ccccc3)CC2)C1 | / | -4% | / | / | /
CCC(C(=O)NCCc1cc(OC)ccc1OC)n1nc(C)c2sc3ccccc3c2c1=O (centres undefined) | / | 1% | / | / | /
CCOc1ccc(Oc2c(C)oc3cc(O)ccc3c2=O)cc1 | 14 | -8% | -1% | -2% | 3%
SMILES | TSHR antagonist | VDR inh | PLK1 PBD block | uPA surface inh | PTAP TSG101 blk
CCCSc1nnc(CSc2nc(C)cc(C)n2)n1C | -3 | -25% | 21µM* | 2% | -4%
O=C1CCc2cc(S(=O)(=O)N3CCC(C(=O)NCCC4=CCCCC4)CC3)ccc2N1 | -4 | -38% | 21µM* | -15% | -7%
O=S(=O)(Nc1cccc(-c2ccc3nncn3n2)c1)c1ccccc1F | 5 | 10% | -14% | -9% | -10%
Cc1cc(C)n(-c2ccc(NC(=O)C3CCCCN3C(=O)c3occc3C)cc2)n1 (centres undefined) | 1 | -18% | -2% | 11% | -2%
CCOC(=O)C1CCCN(C(=O)c2nn(-c3ccc(C)cc3)c(=O)n(C)c2=O)C1 (centres undefined) | / | 15% | / | / | /
N#CC1=C2SCC(O)(c3ccccc3)N2C(=O)CC1c1ccccc1 (centres undefined) | 9 | 22% | -12% | -10% | 0%
